32 compounds from ChEMBL document CHEMBL4513216, “Probing the Open Global Health Chemical Diversity Library for Multistage-Active Starting Points for Next-Generation Antimalarials” (ACS Infect Dis, 2020) can be followed below.

Out of some 69,000 compounds screened, about 8,600 (12%) showed an effect of 50% or more. The sample as a whole holds a higher share of strong results than the screen did.

For this assay, the system named is Plasmodium berghei. Kind of assay: Screen against P. berghei liver stage (PbLuc), transformed with Luciferase, at 10uM. Format: functional, HepG2. The following applies: tested at 10 uM.
Consider `CO[C@@H]1CN(c2ccccc2)S(=O)(=O)[C@@]12CCN(C(C)=O)C2`, for which the INHIBITION worked out at 34.3%.

With `CC(=O)N1CCCCC1c1nc(N)ncc1-c1ccccc1` (configuration not stated), the INHIBITION is 38.1%.

Take `Cc1cnn(CCCNC(=O)NCCC(=O)Nc2ccccc2)c1`: the INHIBITION was 22.6%.

As to `COCC(=O)N1CC[C@@H](O)[C@@H]1Cc1ccccc1`, the INHIBITION came to 37.5%.

On to `COc1cc(C(C)NCc2ncccc2C)ccc1SC(F)F` (configuration not stated), for which the INHIBITION is on record as 66.2%.

As to `CCN1CCC(CC(=O)N2CCn3cccc3C2c2cccnc2)CC1` (configuration not stated), the INHIBITION is on record as 18.9%.

Turning to `Cc1cc(C2CCCN2C(=O)NCc2c(C)cc(C)[nH]c2=O)on1` (configuration not stated), the INHIBITION is listed as 36.1%.

As to `Cc1cc(C)n(CCC2CC(=O)Nc3cc4[nH]ncc4cc32)n1` (configuration not stated), the INHIBITION is reported as 0.991%.

Turning to `CS(=O)(=O)NCCC(=O)Nc1cnn(-c2ccccc2Cl)c1`, the INHIBITION was 7.08%.

As for `CC(C)Nc1nc(N2CCOCC2)nc2c1CN(Cc1ccoc1)CC2`, the INHIBITION stood at 55.2%.

Regarding `CCN1CCn2cc(CNC(=O)c3cnn(C)c3)nc2C1`, the INHIBITION stood at -18.4%.

For the compound `CNC(=O)C1(c2cnccn2)CCCN1C(=O)c1ccccn1` (configuration not stated), the INHIBITION was 42.4%.

As for `CN1CCN(C(=O)c2ccnc(N3CCOC(C(F)(F)F)C3)c2)CC1` (configuration not stated), the INHIBITION was -14.1%.

`CCOc1ccccc1CNC(=O)N1CCC(n2cncn2)CC1`: the INHIBITION is on record as 63.5%.

For the compound `Cn1cnc2c1C(COCC1CC1)CN(C(=O)c1cscn1)C2` (configuration not stated), the INHIBITION was 58.8%.

With `Cc1cs/c(=N\C(=O)c2c3c(nc4onc(C)c24)CCC3)[nH]1`, the INHIBITION is on record as 24.1%.

Regarding `CN1CCCCC12Cc1ccccc1CN(C(=O)C1CCCC1)C2` (configuration not stated), the INHIBITION is on record as 8.49%.

For `Cc1cc(C)cc(NS(=O)(=O)c2cc3c(c(C(=O)O)c2)OCCO3)c1`, the INHIBITION was 57.2%.

Regarding `Cc1nc(S(=O)(=O)N2CCC3(CCCCC3)C2)cn1C`, the INHIBITION is recorded as -9.2%.

With `CCC(O)Cn1nc(-c2ccc(C(=O)O)cc2)cc1-c1cccc(F)c1` (configuration not stated), the INHIBITION was determined as 19.75%.

Take `Cc1nc(NC(=O)NCc2cccnc2NCCN(C)C)sc1C`: the INHIBITION came to 37.7%.

On to `Cc1ccc(CN2CCc3[nH]nc(C(=O)N(C)C)c3C2)o1`, for which the INHIBITION stood at 6.27%.

Consider `CN(C)c1nc(N)nc(CN2CCC(c3nc4ccccc4o3)CC2)n1`, for which the INHIBITION is 45.4%.

In the case of `CC(c1cccc(-c2ncc(C#N)c(N)n2)c1)N(C)C` (configuration not stated), the INHIBITION is -0.996%.

For `Cc1nc(C2CCN(C[C@H](C)CO)CC2)cc(N2CCOCC2)n1`, the INHIBITION is recorded as 60.3%.

Consider `CCn1c(CN(C)Cc2csc(C)n2)nc2cc(F)ccc21`, for which the INHIBITION came to 45.2%.

Consider `CCOCC1CN(CCOc2ccc(Cl)cc2)Cc2c1cnn2C` (configuration not stated), for which the INHIBITION is on record as 19.8%.

Regarding `Cc1[nH]nc2ncc(C(=O)N3CCN(CCC(C)C)CC3)cc12`, the INHIBITION was 23.7%.

For the compound `Cc1ncc(CN2CCCC2)c2cc(C(=O)c3ccc(Br)cc3)oc12`, the INHIBITION is reported as 44.5%.

Turning to `CCn1cc2c(n1)CN(Cc1ccoc1)CC2COCC1CC1` (configuration not stated), the INHIBITION turned out to be 9.54%.

For the compound `COc1cc(N2C[C@H]3CCN(CCN4CCCC4)C[C@H]3C2)ncn1`, the INHIBITION is on record as 52.6%.

As to `COc1ccccc1N1CCN(Cc2cnc3c(c2)c(C)nn3C)CC1`, the INHIBITION is recorded as 32.3%.
